What all share (assay): PBM binding z-score (relative to random genomic background probes); higher = stronger binding; sequences stand for … in GC…GCGATTGACAGCGTAGAATGAAGG
Assay [1] has as its system RARb homodimer (NR concentration 270 nM). The gist of the method:
(§1)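 On custom Agilent 4×180K arrays, double-stranded probes with 34-nt variable regions carried direct-repeat seeds, single-nucleotide variants, half-site ablations or random human genomic background. Ligand-free nuclear receptor dimers were applied for 1 h, and binding was read with antibodies against each partner (one per run). Binding z-scores come from regression-normalized fluorescence, with the random background probes as reference.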

Assay [2] concerns RARg:RXRa (NR concentration 270 nM, RXRa partner concentration 90 nM). The gist of the method: as §1
For assay [3], the system named is RARg homodimer (NR concentration 270 nM). The gist of the method:
as §1

The subject of assay [4] is RXRa DBDmut IVT, anti-RXR (DBD mutation: RXRa K156A/R161A, NR concentration 90 nM). Put shortly:
as §1

The subject of assay [5] is RXRa homodimer (NR concentration 180 nM). Put shortly:
as §1

The subject of assay [6] is THRa:RXRa (NR concentration 90 nM, RXRa partner concentration 90 nM). The gist of the method: as §1
The subject of assay [7] is THRa homodimer (NR concentration 90 nM). The gist of the method:
as §1

Assay [8] deals with VDR homodimer (NR concentration 270 nM). Put shortly:
as §1

As for CAAACTAGGTCAGCGGAAGGTCAAAGTCCGCATG, the PBM binding z-score came to 5.24 in assay [1]; 7.66 in assay [2]; 6.32 in assay [3]; 1.11 in assay [4]; 4.98 in assay [5]; 4.05 in assay [6]. Also, the values for the PBM binding z-score in assay [7] and in assay [8] were 1.64 and 2.6, respectively.

With CTCGAAATGTCGGTTGAGGTGAGTATACGGATAA, the PBM binding z-score was found to be 0.344 in assay [1]; 0.0589 in assay [2]; 0.341 in assay [3]; 0.0185 in assay [4]; 0.114 in assay [5]; 3.31 in assay [6]. The figures for the PBM binding z-score in assay [7] and in assay [8] were 1.36 and 0.263, respectively.

For TCGAGTAGGTTACCATTGGGGCATTCAGCTTTCT, the PBM binding z-score in assay [1] turned out to be 0.675; in assay [2], 0.565; in assay [3], 0.217; in assay [4], 0.45; in assay [5], 0.293; in assay [6] it was 0.633. Moreover, the PBM binding z-score was -0.238 in assay [7] and -0.46 in assay [8].

As to TAGCCTAGGTCATTGGGCCAATATAGTACGCATC, the PBM binding z-score is 2.88 in assay [1]; 4.02 in assay [2]; 3.84 in assay [3]; 1.41 in assay [4]; 2.93 in assay [5]; 2.91 in assay [6]. The figures for the PBM binding z-score in assay [7] and in assay [8] were 1.2 and 1.1, respectively.

Regarding GCTTGTAGATCAAGGTTAAAAAAGACTAAGCTAA, the PBM binding z-score in assay [1] was determined as 0.0487; in assay [2] it was 0.373; in assay [3] it was 0.226; in assay [4], 0.0617; in assay [5] it was 0.736; in assay [6] it was 1.14. In addition, the PBM binding z-score in assay [7] is -0.222; in assay [8], 0.0143.

For TCTAGCAGGGCAGAGGGTCACTCAAGAGGTACGG, the PBM binding z-score was 2.89 in assay [1]; 3.12 in assay [2]; 2.36 in assay [3]; -0.00739 in assay [4]; 2.68 in assay [5]; 1.6 in assay [6]. The PBM binding z-score in assay [7] is -0.329; in assay [8], 0.66.

For CCTAGCAGGCCAGGGTCACTCCAGCATTTCGCTT, the PBM binding z-score in assay [1] was 2.7; in assay [2], 2.61; in assay [3], 2.18; in assay [4] it was 0.578; in assay [5], 2.86; in assay [6], 2.61. Further, the PBM binding z-score in assay [7] worked out at 1.02; in assay [8], 1.64.

As to CCAGACAGGCGAAAGGTAACTCAGTCTGGTACGC, the PBM binding z-score in assay [1] is -0.261; in assay [2] it was 0.0389; in assay [3] it was -0.491; in assay [4] it was -0.267; in assay [5], 0.25; in assay [6] it was -0.18. In addition, the PBM binding z-score in assay [7] was -0.896; in assay [8], -0.57.

Consider CCGACTGGGGCAACGTTACCATAACGCACAGCCA, for which the PBM binding z-score in assay [1] was -0.0419; in assay [2], 0.137; in assay [3], 0.521; in assay [4] it was -0.207; in assay [5], -0.126; in assay [6] it was -0.262. Moreover, the PBM binding z-score in assay [7] is -0.261; in assay [8], -0.403.

With TCTGCTAGGTCAAGGATGGTCAGCTAATCTGCTA, the PBM binding z-score in assay [1] turned out to be 3.49; in assay [2] it was 3.97; in assay [3], 4.85; in assay [4] it was 0.94; in assay [5], 2.6; in assay [6], 2.88. Moreover, the results for the PBM binding z-score in assay [7] and in assay [8] were 0.621 and -0.0676, respectively.

On to ATCGATAGGTCGAAGGTGAGTATACCCACCCGAA, for which the PBM binding z-score was 0.922 in assay [1]; 2.06 in assay [2]; 1.56 in assay [3]; -0.262 in assay [4]; 2.36 in assay [5]; 0.837 in assay [6]. Besides, the PBM binding z-score was -0.266 in assay [7] and -0.3 in assay [8].

As for AGAATGAGGTTATGAAGATCAGGGAATTGCGGTC, the PBM binding z-score came to 1.07 in assay [1]; 1.45 in assay [2]; 1.06 in assay [3]; 1.05 in assay [4]; 2.45 in assay [5]; 2.35 in assay [6]. Also, the PBM binding z-score in assay [7] was determined as 0.96; in assay [8], 0.716.

On to CATACAGGGTCAGCGAGGCCAGAGTAGGGACGGC, for which the PBM binding z-score in assay [1] worked out at 3.42; in assay [2], 4.59; in assay [3], 4.23; in assay [4], 1.89; in assay [5], 4.45; in assay [6], 3.58. Also, the values for the PBM binding z-score in assay [7] and in assay [8] were 1.01 and 2.49, respectively.

ACGTACGGGTCAACGAGGTTATAGCACGCGTATA: the PBM binding z-score in assay [1] was 3.58; in assay [2], 5.69; in assay [3], 5.07; in assay [4] it was 2.07; in assay [5] it was 6.3; in assay [6] it was 4. Further, the PBM binding z-score in assay [7] came to 0.75; in assay [8], 3.93.

Source of the values: the supplement of paper PMC6555819.
